These results are taken from PubChem BioAssay (NCI).

This is part of a sample that, as a whole, favours compounds with a hit. Of some 83,000 tested, about 20% had one in any assay.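 The endpoint reported here, percent growth, reads 100 for growth as untreated, 0 for no net growth and -100 for all cells dead.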 A number with no mark means an inactive call. Calls of active or inactive are those of the source. The calls were made as follows: active = growth percent below 10; inactive = the rest.

The test system of this assay is SR leukemia. In words: NCI-60 one-dose screen, 48 h (100 = growth as untreated, 0 = no growth, -100 = all killed). The conditions noted are these: 10 µM unless noted.
Consider `COc1c(F)ccc(C(=O)Nc2ccc3nc(NC(=O)C4CCCN(S(=O)(=O)C5CC5)C4)sc3c2)c1F` (configuration not stated), for which the growth is 10.3%. For `CCOC(=O)C1=C(N)N(c2ccccc2)C2=C(C(=O)CC(C)(C)C2)C1c1ccc(N2CCOCC2)cc1` (configuration not stated) the value was 83.8%; for `OCC1(CCCc2ccccc2)CCCN(c2nccc3ccccc23)C1` (configuration not stated), 12.1%; for `COc1ccc(/C=N/NC(=O)Cn2nc(Cc3ccc(OC)cc3)c3onc(C)c3c2=O)cc1`, 53.4%. For `O=[N+]([O-])c1ccc(/C=C/c2nc3ccccc3n3c(=S)[nH]nc23)cc1` the value was 71.6%. For `COC(=O)/C=C/c1cccc2c1C(=O)NC(C)(c1cc3ccccc3oc1=O)N2` (configuration not stated) the value was 58.7%; for `CCN(CC)c1ccc(/C=N/Nc2nc(-c3ccc(Br)cc3)cs2)c(O)c1`, 3.58% (active); for `O=C(c1ccccc1)C(c1c[nH]c2ccccc12)c1c[nH]c2ccccc12`, 7.54% (active). On to `CC1(C)CC[C@]2(C(=O)Nc3ccc(Br)cc3)CC[C@]3(C)C(=CCC4[C@@]5(C)C[C@@H](O)[C@H](O)[C@@](C)(CO)C5CC[C@]43C)C2C1` (some centres not stated), for which the growth is -9.66% (active). Regarding `CC(/C=C1\SC(=S)N(CCCC(=O)NC(CC(C)C)C(=O)O)C1=O)=C\c1ccccc1` (configuration not stated), the growth is 101%.

For `Cn1cc(-c2cc(N)n3nc(-c4cn(C)c5ccccc45)cc3n2)c2cc(Br)ccc21`, the growth is 7.44% (active). For `Cc1ccc(NCC(=O)Cn2cc(COc3ccc(C=Nc4cnc5ccccc5c4)cc3)nn2)cc1` the value was 103%; for `Cc1ccc([C@H]2C(C(=O)c3ccc(Cl)cc3)C3(N[C@@H]2c2ccccc2)C(=O)Nc2ccc(Cl)cc23)cc1` (some centres not stated), -3.12% (active); for `Cc1cc2nc3c4ccccc4n(CCNCCN(C)C)c3nc2cc1C`, -1.38% (active). As to `Cc1ccccc1[C@H]1C(C(=O)c2ccc(Cl)cc2)C2(N[C@@H]1c1ccccc1)C(=O)Nc1ccc(Br)cc12` (some centres not stated), the growth is -21.5% (active).

As to `CC(C)c1sc(NC(=O)c2cc(NC(=O)c3cc(NC(=O)c4cscn4)cn3C)cn2C)nc1C(=O)NCCCN(C)C`, the growth was -8.69% (active).

For the compound `CC(=O)OC[C@@]1(C)C2CC[C@]3(C)C(CC=C4C5CC(C)(C)CC[C@]5(C(=O)Nc5ccc(C)cc5)CC[C@]43C)[C@@]2(C)C[C@@H](OC(C)=O)[C@@H]1OC(C)=O` (some centres not stated), the growth is 30.9%. Under `O=C1CC(Sc2n[nH]c(-c3ccncc3)n2)C(=O)N1c1ccc(Br)cc1` (configuration not stated) stands 97.4%; under `COc1cc2c3c(n(CCCN4CCC[C@@H]4CO)c(=O)c2cc1OC)-c1cc2c(cc1C3=O)OCO2`, -25.5% (active); under `C=C1CCC2C3(C)COC(c4ccc(F)cc4)OC3CCC2(C)C1C/C=C1/C(=O)OCC1O` (configuration not stated), 7.55% (active). For `Cc1sc(C(NC(=O)OCCn2c([N+](=O)[O-])cnc2C)C(F)(F)Cl)nc1-c1ccc(OC(F)(F)F)cc1` (configuration not stated) the value was 5.16% (active); for `CC1[C@H]2[C@H](C[C@H]3[C@@H]4CC=C5c6sc(Nc7ccccc7F)nc6CC[C@]5(C)[C@H]4CC[C@@]32C)O[C@]12CC[C@@H](C)CO2` (some centres not stated), 4.49% (active).

Consider `O=C(c1ccccc1)c1ccc2nc(-c3cccc(Cl)c3)[nH]c2c1`, for which the growth is 117%. For `OCNc1ccc(-n2cnc3cc(-c4ccc(O)cc4)ccc32)cc1C(F)(F)F` the value was 25.3%; for `CCOC(=O)C(N=Nc1ccc(S(=O)(=O)N=C(N)N)cc1)C(C)=O` (configuration not stated), 99.4%; for `CCOC(=O)/C=C/c1cccc2c1C(=O)NC(C)(c1cc3cc(Cl)ccc3oc1=O)N2` (configuration not stated), 1.88% (active). Consider `C#CCOc1cc(N(CC)CC)ccc1C(C(=O)NC(C)(C)C)N(C(=O)C1CCc2cc(F)ccc2O1)c1ccc(Br)cc1` (configuration not stated), for which the growth was 54%. For `CCCCCCCCc1ccc(C(=O)Nc2ccc(C)cc2C(=O)O)cc1C`, the growth is 88.2%. With `C#CCOc1cc(N(CC)CC)ccc1C(C(=O)NC(C)(C)C)N(C(=O)C1CCc2cc(F)ccc2O1)c1ccc(F)c(Cl)c1` (configuration not stated), the growth was 35%. Under `CCOC(=O)C1=C(N)N(c2ccccc2)C2=C(C(=O)CC(C)(C)C2)C1c1ccc([N+](=O)[O-])cc1` (configuration not stated) stands 66.4%; under `C=C1CC[C@@H]2[C@]3(C)COC(c4ccccc4)O[C@@H]3CC[C@@]2(C)[C@@H]1C/C=C1/C(=O)OCC1OC(C)=O` (some centres not stated), -32.8% (active). For `C#C[C@]1(O)CC[C@H]2[C@@H]3CC=C4c5sc(-c6ccc([N+](=O)[O-])cc6)nc5CC[C@]4(C)[C@H]3CC[C@@]21C` the value was 1.72% (active).
